Assay outcomes (PubChem)
Only a selection was taken, and hits are over-represented in it overall.
TDP1 cell CPT: growth inhibition of DT40 Tdp1-/-;hTDP1 cells with camptothecin (screen for TDP1 inhibitors). chicken DT40 Tdp1-/-;hTDP1 cells + 20 nM CPT, ATP luminescence, 48 h. Potency, µM (series often up to 46.2 µM), hits mostly inhibitors. actives 12% (n = 420,000); further: nearly all actives have a fitted effect of over 55% in size
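Cell growth measured by CellTiter-Glo luminescence after a minimum 48 h, 37 C compound exposure with 20 nM CPT in Tdp1-knockout DT40 cells stably expressing hTDP1, seeded 400/well; qHTS titration format.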
TDP1 cell noCPT: qHTS for Inhibitors of human tyrosyl-DNA phosphodiesterase 1 (TDP1): qHTS in cells in absence of CPT. DT40 Tdp1-/- hTDP1 cells, no CPT, ATP luminescence, 48 h. Potency, µM (titrated, usually from 46.2 µM), actives largely listed as inhibitors. actives 15% (n = 420,000); further: nearly all actives have a fitted effect of over 55% in size
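Cells were dispensed at 400 per well, compounds added by pin tool, plates incubated ≥48 hr at 37 °C, then CellTiter-Glo added for 30 min at room temperature before luminescence reading. Line: DT40 Tdp1-/- complemented with hTDP1; camptothecin omitted.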
IL1B secr inh: inhibitors of inflammasome signaling (IL-1 beta secretion); activity change, % at 57.5 µM; THP-1 LPS/ATP IL-1B secretion, AlphaLISA, 16 h; stronger effect = lower value; actives 4.7% (n = 360,000); in the data active means activity change below about -50%; inconclusive means mostly about -30% to -49%
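Secreted IL-1B measured by AlphaLISA bead assay after 16 h compound exposure of THP-1 cells; compounds (final up to 57.5 uM) added 1 h before LPS (250 ng/mL) and ATP (1.25 mM) stimulation; lower signal means less secretion.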
HT1080 IDH1KD tx: HT-1080 IDH1 knockdown cell toxicity (counter line); HT-1080 IDH1 knockdown viability, ATP luminescence, 48 h; Potency, µM (highest dose often 46.1 µM), hits mostly cytotoxic; actives 2% (n = 360,000)
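CellTiter-Glo luminescence after 48 h compound exposure at 37 degrees C of IDH1-knockdown HT-1080 cells in 5% FBS RPMI. %Activity scaled between DMSO wells and cell-free media wells, with curves fitted and assigned curve classes.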
ALOX12 inh: blocks human arachidonate 12S-lipoxygenase | Potency, µM (doses to about 108 µM), actives largely listed as inhibitors | P18054 | actives 1.1% (n = 580,000) | purified 12hLO, xylenol orange hydroperoxide absorbance
Target sequence (P18054 whole entry, looked up): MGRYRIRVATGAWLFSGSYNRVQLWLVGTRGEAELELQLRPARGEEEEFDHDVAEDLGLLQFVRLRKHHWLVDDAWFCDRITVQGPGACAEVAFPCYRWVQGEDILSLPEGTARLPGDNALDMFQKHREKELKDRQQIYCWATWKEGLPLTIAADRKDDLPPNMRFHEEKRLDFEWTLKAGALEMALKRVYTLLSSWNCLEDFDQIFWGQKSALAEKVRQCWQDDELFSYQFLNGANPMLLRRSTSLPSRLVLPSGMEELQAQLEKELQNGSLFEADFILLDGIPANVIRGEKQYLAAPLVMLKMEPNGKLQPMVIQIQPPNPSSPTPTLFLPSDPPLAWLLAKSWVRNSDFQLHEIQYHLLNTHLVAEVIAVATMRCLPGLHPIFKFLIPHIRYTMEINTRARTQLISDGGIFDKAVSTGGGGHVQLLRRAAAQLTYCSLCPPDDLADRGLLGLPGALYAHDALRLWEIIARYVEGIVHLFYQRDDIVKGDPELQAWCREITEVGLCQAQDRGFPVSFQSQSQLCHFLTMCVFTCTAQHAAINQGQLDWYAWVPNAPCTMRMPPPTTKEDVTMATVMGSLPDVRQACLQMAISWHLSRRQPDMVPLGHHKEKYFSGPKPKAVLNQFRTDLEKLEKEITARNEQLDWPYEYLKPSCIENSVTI
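Purified human 12hLO (150 nM final) in 25 mM Hepes, 0.01% Triton X-100, pH 7.0 was preincubated 15 min at room temperature with compound. Then 40 uM arachidonic acid was added, 30 min. Hydroperoxide was read by Fe-XO absorbance ratio 573/405 nm.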
HT1080-NT tox: kills 2HG-producing HT-1080-NT fibrosarcoma cells. HT-1080-NT fibrosarcoma viability, CellTiter-Glo ATP luminescence, 48 h. Potency, µM (titrated, usually from 46.1 µM), most hits filed as cytotoxic. actives 1.6% (n = 360,000). AID 686970;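 further: NT is the 2HG producing partner of a matched IDH1 knockdown line; nearly all actives have a fitted effect of over 55% in size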
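Fibrosarcoma NT cells, 750 per well in 5% FBS RPMI, were exposed to compound for 48 hours. Viability: CellTiter-Glo luminescence.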
A number is an active result; [ ] = dose if it differs, or a comment. Unless noted, the call rests on the fitted dose curve; in most records, active means well fitted curve in the direction sought with a large enough effect; inconclusive means small, poorly fitted or top-dose-only effect, or another doubt; inactive means no such curve, though single readings can be large; an effect the other way counts as inactive or inconclusive.

COc1ccc2c3c(ccc2c1)C(=O)/C(=C/O)CC3 was read as TDP1 cell CPT inconclusive, TDP1 cell noCPT 16µM, IL1B secr inh inactive, HT1080 IDH1KD tx inactive, ALOX12 inh 25µM and HT1080-NT tox inactive.
`O=C(Cn1cc(SCc2ccc(Br)cc2)c2ccccc21)N1CCCCC1` gave TDP1 cell CPT inconclusive, TDP1 cell noCPT 16µM and ALOX12 inh inconclusive.
`COc1cnc(-c2ccccn2)nc1Sc1cccc(Cl)c1` gave TDP1 cell CPT 1.3µM, TDP1 cell noCPT 1.3µM, IL1B secr inh inactive, HT1080 IDH1KD tx inconclusive, ALOX12 inh inactive and HT1080-NT tox inconclusive.
`O=C1C=C(Nc2ccc(O)cc2)CC(c2ccco2)C1` (configuration not stated) gave TDP1 cell CPT 21µM, TDP1 cell noCPT 23µM, IL1B secr inh inactive, HT1080 IDH1KD tx inconclusive, ALOX12 inh inactive and HT1080-NT tox inconclusive.
`CCc1nnc(NC(=O)C2CC(=O)N(c3ccc(Br)c(C)c3)C2)s1` (configuration not stated) gave ALOX12 inh inactive.
For CC(C)C(=O)NC(=S)Nc1ccc(NC(=O)c2cccc(Cl)c2)cc1 the results were ALOX12 inh 16µM.
Screening COC(=O)c1ccc(Oc2nc(Nc3ccccc3)nc(N(C)C)n2)cc1 returned TDP1 cell CPT inconclusive, TDP1 cell noCPT 20.6µM, IL1B secr inh inactive, HT1080 IDH1KD tx inactive, ALOX12 inh inactive and HT1080-NT tox inactive.
Cc1noc(C(C)N(C)C(=O)c2cc(COc3ccccc3F)[nH]n2)n1 (configuration not stated) was read as ALOX12 inh inactive.
CC(CC(=O)c1ccc(F)cc1)N1CCN(c2ccccc2)CC1 (configuration not stated) was read as TDP1 cell CPT 18µM, TDP1 cell noCPT inconclusive, IL1B secr inh inactive, HT1080 IDH1KD tx inactive, ALOX12 inh inconclusive and HT1080-NT tox inactive.
O=C(NCc1cccnc1)c1ccc(NC(=O)c2cccc([N+](=O)[O-])c2)cc1 was read as TDP1 cell CPT 15µM, TDP1 cell noCPT inactive, IL1B secr inh inactive, HT1080 IDH1KD tx 3.7µM, ALOX12 inh inactive and HT1080-NT tox inconclusive.
`Cc1cc2oc(=O)cc(CN3CCN(C(=O)C4COc5ccccc5O4)CC3)c2cc1C(C)C` (configuration not stated) gave ALOX12 inh inactive.
O=[S+]([O-])(c1cccc(C(F)(F)F)c1)N1CCCC2(CC(c3cccc(C(F)(F)F)c3)=NO2)C1 (configuration not stated) was read as ALOX12 inh inactive[6.33 µM].
COc1ccc(Cc2nnc(C(=O)NCCN3CCN(c4cccc(Cl)c4)CC3)o2)cc1OC was read as ALOX12 inh inactive.
For Cc1cn2c(=O)cc(COc3cccc(NC(=O)c4ccc(C(C)(C)C)cc4)c3)nc2s1 the results were TDP1 cell CPT 16µM, TDP1 cell noCPT 16µM and ALOX12 inh inactive.
`Cc1ccc(OCC(=O)Nc2nnc(SCc3cc(=O)n4cc(C)ccc4n3)s2)cc1` gave TDP1 cell CPT inactive, TDP1 cell noCPT inactive and ALOX12 inh inactive.
For COc1cccc(-c2nc(CS(=O)CC(=O)O)c(C)o2)c1 (configuration not stated) the results were TDP1 cell CPT inactive, TDP1 cell noCPT inactive, IL1B secr inh inactive, HT1080 IDH1KD tx inactive, ALOX12 inh inconclusive and HT1080-NT tox inactive.
Screening O=C(COCc1cc(-c2ccc3c(c2)OCO3)on1)N1CCN(c2ccc(F)cc2)CC1 returned TDP1 cell CPT inactive, TDP1 cell noCPT inconclusive, IL1B secr inh inactive, HT1080 IDH1KD tx inactive, ALOX12 inh inactive and HT1080-NT tox inactive.
